In PubChem BioAssay (NCI):
This is part of a sample that, as a whole, favours compounds with a hit. Of some 83,000 tested, about 20% had one in any assay.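 Percent growth is the endpoint: 0 to 100 indicates growth inhibition (40 means 60% inhibition), 0 means no net growth, and negative values indicate cell death.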 Values without a mark were called inactive. Activity calls are given as the source filed them. The calls were made as follows: active = growth percent below 10; inactive = the rest.

Assays:
Assay in all cases: NCI-60 one-dose screen, 48 h (100 = growth as untreated, 0 = no growth, -100 = all killed)
DU-145 prostate = conditions: 10 µM unless noted
K-562 leukemia = conditions: 10 µM unless noted
MALME-3M melanoma = conditions: 10 µM unless noted
MDA-MB-231 breast = conditions: 10 µM unless noted
RXF 393 renal = conditions: 10 µM unless noted
SF-268 CNS = conditions: 10 µM unless noted
SF-295 CNS = conditions: 10 µM unless noted
SF-539 CNS = conditions: 10 µM unless noted
UACC-257 melanoma = conditions: 10 µM
M14 melanoma = conditions: 10 µM unless noted
HCT-15 colon = conditions: 10 µM unless noted
HT29 colon = conditions: 10 µM unless noted
SNB-75 CNS = conditions: 10 µM unless noted
SNB-19 CNS = conditions: 10 µM unless noted
U251 CNS = conditions: 10 µM unless noted
SK-MEL-5 melanoma = conditions: 10 µM unless noted
UACC-62 melanoma = conditions: 10 µM unless noted
SK-MEL-28 melanoma = conditions: 10 µM unless noted
PC-3 prostate = conditions: 10 µM unless noted
LOX IMVI melanoma = conditions: 10 µM unless noted

SMILES	growth (DU-145 prostate)	growth (K-562 leukemia)	growth (MALME-3M melanoma)	growth (MDA-MB-231 breast)	growth (RXF 393 renal)	growth (SF-268 CNS)	growth (SF-295 CNS)	growth (SF-539 CNS)	growth (UACC-257 melanoma)	growth (M14 melanoma)	growth (HCT-15 colon)	growth (HT29 colon)	growth (SNB-75 CNS)	growth (SNB-19 CNS)	growth (U251 CNS)	growth (SK-MEL-5 melanoma)	growth (UACC-62 melanoma)	growth (SK-MEL-28 melanoma)	growth (PC-3 prostate)	growth (LOX IMVI melanoma)
COc1ccc(OC)c(C(=O)c2oc3ccc(Br)cc3c2N)c1	16.3%	8.24% (active)	35.2%	29.8%	-30.1% (active)	47.3%	-35.1% (active)	-44.4% (active)	49.9%	27.3%	24.2%	7.35% (active)	-29.4% (active)	38.3%	9.85% (active)	31.7%	10.9%	37.9%		
C=C1C(=O)O[C@H]2[C@H]1CC/C(COC(=O)NCc1ccc(OC)cc1)=C\CC[C@@]1(C)O[C@@H]21	33.5%	14%	98.3%	60.9%	15%	55.5%	96.2%	50.2%		32.9%	12.9%	-4.4% (active)	96.4%	61.7%	67.4%	87%	27.5%	51.2%	52.9%	13.9%
COc1cc(/C=C/C(=O)c2ccc(NC(=O)CN3CCN(c4cc5c(cc4F)c(=O)c(C(=O)O)cn5C4CC4)CC3)cc2)cc(OC)c1OC	2.17% (active)	1.66% (active)	31.4%	27.6%	-87.6% (active)	-1.11% (active)	-27.2% (active)	-15.7% (active)	30.8%	-14.1% (active)	18.2%	-3.37% (active)		34.9%		-42.9% (active)	-23.5% (active)	34%	21.5%	-54.7% (active)
CC/C=C\C[C@H](O)C/C=C1/C(=O)C(Cl)=C[C@@H]1C/C=C\CCCC(=O)OC	-67.1% (active)	2.41% (active)	-9.56% (active)	-55.2% (active)	-62.8% (active)	-35% (active)	-19.6% (active)	-4.69% (active)		-32.4% (active)	-61.5% (active)	-76.7% (active)	50%	-10.9% (active)	-75.7% (active)	-77.7% (active)	-57% (active)	-2.03% (active)	-33.9% (active)	-89.9% (active)
O=C1N=C(c2c(-c3[nH]c(=O)c4ccc(Br)cc4c3O)c(O)c3ccccc3c2O)C(=O)c2cc(Br)ccc21	-38.2% (active)	14.3%	-74.3% (active)	-8.73% (active)	-76.1% (active)	-41.4% (active)	17.2%	-57.7% (active)	-51.6% (active)	-31.9% (active)	-36.3% (active)	25.7%		4.13% (active)	-57.9% (active)	-9.06% (active)	-48.9% (active)	-47.8% (active)	-60.5% (active)	-67.5% (active)
Cc1ccc(C2=NN(c3ccc(S(=O)(=O)NC(=O)NCc4ccccc4)cc3)C(c3ccc(N(C)C)cc3)C2)c(C)c1 (stereo unspecified)	82.7%	49.6%	87%	75.7%	53%	50.8%	52.7%	37.6%	60.3%	27.3%	32.6%	43%		54.8%	22.6%	12.2%	54.7%	26.6%	32.7%	36.3%
CCn1cc(C(=O)O)c(=O)c2cc(F)c(N3CCN(S(=O)(=O)c4ccc(OC)c(OC)c4)CC3)cc21	108%	101%	93.6%	103%	109%	88.9%	93.8%	90.8%	106%	44.1%	102%	102%	85.5%	96.2%		93.5%	95.2%	102%	90%	85.8%
CCC#CC[C@H]1C/C=C2/C(=O)C=C[C@@H]2C/C=C\CCCC(=O)O1	9.38% (active)	2.38% (active)	1.52% (active)	16.1%	-65.4% (active)	5.57% (active)	4.47% (active)	8.07% (active)		2.84% (active)	-6.01% (active)	-15.8% (active)	38.7%	37.3%	-11.2% (active)	-85.6% (active)	-17.6% (active)	1.63% (active)	-19.7% (active)	-55.8% (active)
O=S(=O)(NCCCNc1nccc(-c2c(-c3ccccc3)nc3sccn23)n1)c1ccc(F)cc1	44.8%	26.4%	67.9%	58.4%	47.2%	51%	29.8%	82%	71.3%	35%	19.4%	29%	44%	75.1%		14.3%	23.1%	56.3%	60.6%	23.7%
COc1cc(CNC(=O)CCSc2nc3ccccc3c(=O)n2Cc2cc(OC)c(OC)c(OC)c2)cc(OC)c1OC	58.1%	8.67% (active)	40.9%	46%	43.6%	50.4%	36.6%	25.4%	59.1%	6.56% (active)	17.7%	12.9%	17.9%	56%		12.6%	36.3%	55.8%	49.5%	44.6%
CCCCCc1c(C)[nH]c(/C=c2\[nH]/c(=C3/C=c4ccccc4=N3)cc2OC)c1C	5.25% (active)	-9.81% (active)	-65% (active)	-80.5% (active)	-46.7% (active)	-38.3% (active)	-60.2% (active)	-67.1% (active)	-42.4% (active)	-81.6% (active)	-29.8% (active)	-13.4% (active)	-22.6% (active)	10.5%		-98.7% (active)	-78.9% (active)	-60.2% (active)	-6.91% (active)	-85.2% (active)
O=C(/C=C/c1ccccc1)n1c(-c2ccc(Cl)cc2)nc2ccccc21	11.1%	39.8%	15.9%	-26.5% (active)	-65.2% (active)	-11.9% (active)	-52% (active)	-48.4% (active)	-64.4% (active)	-37.3% (active)	-24.8% (active)	-40.6% (active)		41.1%		-70.6% (active)	-84.7% (active)	-65.4% (active)	6.09% (active)	-82.9% (active)
CC(=O)OC[Si](C)(C)c1ccccc1	113%	102%	110%	105%	107%	103%	91.6%	96.2%	92.3%	97.8%	99.7%	105%	89.8%	102%		97.3%	102%	98.2%	95.8%	103%
CCCCC[C@@H]1Cc2cc(O)c(C(=O)O)c3c2[C@H](C[C@@]2(CCCO2)O3)O1	111%	58.1%	121%	101%	73.4%	116%	101%	103%		103%	112%	113%	98.1%	107%	105%	111%	110%	109%	101%	93.6%
Cn1c(-c2nonc2NC(=O)c2ccc(F)cc2)nc2ccccc21	107%	9.03% (active)	123%	129%	109%	109%	98.5%	103%	97.2%	106%	103%	101%	100%	110%		97.2%	108%	110%	101%	97.8%
N#Cc1ccc(NC(=O)c2ccc3cccnc3c2O)cc1	29.4%	30.7%	42.1%	44.4%	49.4%	21.6%	38.5%	17.1%	13.5%	6.01% (active)	31.4%	30.7%		23.6%	14.6%	14.4%	9.43% (active)	34.5%	45.9%	21.9%
